Source: PubChem BioAssay (National Center for Advancing Translational Sciences (NCATS))
SW480 rerep: DNA re-replication induction in SW480 cells. SW480 DNA re-replication, Hoechst DNA content imaging, 48 h. Potency, µM (top dose mostly 46.1 µM), without a hit: top-dose re-replication activation, actives largely listed as activators. 340,000 compounds, 1.8% hits. AID 624297; also: % of control where 0% means no effect; nearly all actives have a fitted effect of over 55% in size
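250 cells/well; 23 nL cpd via pin tool; 48 hr, 37 C, 5% CO2; Hoechst 40 min; imager read of total nuclear intensity, ex 405/em 500-530 nm.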
PINK1 modulator: modulators of PINK1 expression. 410,000 compounds, 0.2% hits. AID 624263. Potency, µM (top dose mostly 76.6 µM), inactives show at the top dose activation (PINK1 increase), hits mostly activators. PINK1 immunofluorescence, high-content cytometry, 24 h; active = well fitted activation curve with a large enough effect; inconclusive = small, poorly fitted or top-dose-only effect; cell line not stated here; also: % of control where 0% means no effect; nearly all actives have a fitted effect of over 65% in size
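Stable cell line treated 24 h with compounds at 5 concentrations (CCCP controls), then fixed and immunostained for PINK1 plus nuclear and cell stains; PINK1 immunofluorescence quantified by laser-scanning microplate cytometry.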
KB-V1 MDR tox: kills drug-selected multidrug resistant KB-V1 cells; KB-V1 MDR cells viability, CellTiter-Glo, 72 h; Potency, µM (top dose mostly 46.1 µM), actives largely listed as cytotoxic; 400,000 compounds, 3.4% hits; AID 1347076; also: % is scaled to controls: 0 for no effect and ±100 for the full control effect; nearly all actives have a fitted effect of over 60% in size
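KB-V1, DMEM (no phenol red) + 10% FBS; cpd pin-transferred, titration series; 72 h, 37 degrees C; CellTiter-Glo, luminescence. Data normalized, curve-fit.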
KB-3-1 cytotox: kills parental KB-3-1 adenocarcinoma cells. KB-3-1 viability, CellTiter-Glo ATP luminescence, 72 h. Potency, µM (series often up to 46.1 µM), actives largely listed as cytotoxic. 400,000 compounds, 1.4% hits; also: % is scaled to controls: 0 for no effect and ±100 for the full control effect; nearly all actives have a fitted effect of over 60% in size
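Cytotoxicity in the drug-sensitive parental line KB-3-1 was scored as loss of CellTiter-Glo luminescence following 72 h incubation with compound. Values come from curve fitting of normalized concentration-response data.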
TSG101-PTAP inh: blocks PTAP/TSG101 interaction to inhibit HIV-1 budding; Q99816; Fluorescence polarization, FITC-PTAP peptide / Tsg101 binding; Potency, µM (series often up to 115 µM), for the others: at the top dose activity change, negative = inhibition, usual class: inhibitors; 340,000 tested, under 10 active; active = well fitted inhibition curve with a large enough effect in the main read-out, with a control signal flat, not every such curve was filed as active; inconclusive = small, poorly fitted or top-dose-only effect, or effect the other way, or a change in a side signal; inactive = no such curve, though single readings can be large or run the other way; also: % of control where 0% means no effect
Target sequence (Q99816 whole entry, looked up): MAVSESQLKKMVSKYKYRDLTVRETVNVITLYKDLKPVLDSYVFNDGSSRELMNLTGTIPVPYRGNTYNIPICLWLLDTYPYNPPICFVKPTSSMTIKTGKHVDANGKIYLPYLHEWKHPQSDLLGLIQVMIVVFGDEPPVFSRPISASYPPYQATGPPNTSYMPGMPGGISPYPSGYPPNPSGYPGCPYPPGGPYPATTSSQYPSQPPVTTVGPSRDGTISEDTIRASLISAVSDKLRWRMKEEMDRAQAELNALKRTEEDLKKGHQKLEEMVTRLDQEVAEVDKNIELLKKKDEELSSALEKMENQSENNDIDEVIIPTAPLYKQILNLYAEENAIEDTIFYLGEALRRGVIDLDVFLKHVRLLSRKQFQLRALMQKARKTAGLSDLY
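Steps: Tsg101 binding domain dispensed (10 uM final), compounds pinned in DMSO, FITC-labeled PTAP-motif peptide added (50 nM final); after 20 min binding at room temperature, polarization measured.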
MCF10A rerep: inducers of DNA re-replication in MCF 10A breast cells; MCF 10A DNA re-replication, Hoechst nuclear intensity, 48 h; Potency, µM (doses to about 46.1 µM), for the others: at the top dose activity, positive = re-replication, most hits filed as activators; 350,000 compounds, 2.9% hits; AID 624296; also: % of control where 0% means no effect; nearly all actives have a fitted effect of over 50% in size
* = called active by the depositor; i = inactive; ? = inconclusive; . = no result given; ! = not active in a repeat; [ ] = remark or other dose. Shown are actives, neighbours in structure and some others; about 6.8% of the full set was active somewhere. Unless noted, calls follow the shape of the dose curve; as a rule, active = well fitted curve in the direction sought with a large enough effect; inconclusive = small, poorly fitted or top-dose-only effect, or another doubt; inactive = no such curve, though single readings can be large; an effect the other way counts as inactive or inconclusive. Potency is read from the fitted curve at half-maximal effect.

SMILES | SW480 rerep | PINK1 modulator | KB-V1 MDR tox | KB-3-1 cytotox | TSG101-PTAP inh | MCF10A rerep
COc1ccccc1/C=C/c1onc(C)c1S(=O)(=O)N1CCC(C(=O)NC2CCCCCC2)CC1 | -5.6% | 6.2% | i | i | -2.4% | 9.3%
COC(=O)c1ccc(CN2C[C@H](Sc3ccccn3)C[C@H]2C(=O)N(C)C)cc1 | . | -0.6% | . | . | . | .
COc1ccccc1CNC(=O)c1cc(-c2ccncc2)nc2c(Cl)cccc12 | ? | 0.6% | i | i | -14.6% | 12.9%
CN(Cc1ccccc1)/[N+]([O-])=N/Oc1ccc([N+](=O)[O-])cc1[N+](=O)[O-] | . | 0.5% | . | . | . | .
Cc1ncsc1C(=O)NCc1ccc(N2CCCC2=O)cc1 | -4.0% | 5.3%[38.3 µM] | 16.4µM* | i | . | -1.0%
COc1ccc(NCc2cc3cc4c(cc3n(CC(=O)Nc3ccccc3)c2=O)OCO4)cc1 | . | 1.6% | . | . | . | .
O=C(CCC(=O)Nc1ccc(F)cc1)N/N=C/c1ccc(O)cc1 | -5.6% | 2.6% | i | i | 0.7% | -2.0%
Cc1ccc(NC(=O)c2cccc(NC(=O)/C=C/c3ccco3)c2)cc1C | 3.8% | 9.0% | ? | ? | 2.9% | ?
O=S(=O)(c1ccc(Br)cc1)c1nc(-c2ccco2)oc1SCc1ccccc1Cl | . | 1.2% | i | ? | . | .
Cn1c(CSc2ccccc2)c(C#N)c2ccccc21 | -3.7% | 8.6%[38.3 µM] | 16.4µM* | i | -4.1% | -5.0%
CCOc1ccc(NC(=O)c2cccnc2Cl)c([N+](=O)[O-])c1 | 23.1µM* | 8.0% | ? | i | -5.4% | 7.6%
CCOc1ccc(-c2cc(C(=O)Nc3ccc4c(c3)OCCO4)c3ccccc3n2)cc1 | 11.9% | 3.0% | ? | 18.4µM* | -2.5% | 0.7%
Cc1ccccc1-n1cc(C(=O)c2cc(Cl)ccc2O)cc(C#N)c1=O | -20.3% | ? | 14.6µM* | ? | 0.6% | -3.2%
CN(C)CCNc1ccc2nnn3c4ccc(O)cc4c(=O)c1c23 | 9.0% | -1.5% | ? | 7.31µM* | -1.9% | 7.0%
CCOc1cc(N2CCOCC2)c(OCC)cc1NC(=O)Cc1ccc(OC)c(OC)c1 | -1.4% | 1.1% | 5.8µM* | ? | -7.7% | 4.7%
Cc1c(CC(=O)NCCc2ccccc2F)c(=O)oc2cc(O)c(Cl)cc12 | . | 0.4% | . | . | . | .
COCCN(C(=O)Cc1cccs1)c1nnc(-c2ccncc2)s1 | -12.4% | 1.7% | i | i | -4.0% | 1.3%
COc1ccccc1N1CCN(C(=O)c2cnn(-c3ccc(C)c(C)c3)c2C2CCN(C(=O)OC(C)(C)C)CC2)CC1 | . | -0.2% | i | 20.6µM* | . | .
N#CCSc1nc2c(cc1C#N)CCCCCC2 | -5.1% | -2.1% | ? | i | -7.2% | ?
Cc1ccc(C)c(S(=O)(=O)c2nnn3c2nc(N2CCCCC2)c2sccc23)c1 | . | 0.5% | ? | i | . | .
Cc1ccc(S(=O)(=O)NCc2ccccc2)cc1C(=O)N1CCN(c2ccccc2)CC1 | ? | 1.2% | ? | 14.6µM* | -5.7% | ?
c1ccc(-c2nc(N3CCN(c4ccccc4)CC3)nc(-n3ccnc3)n2)cc1 | ? | 13.3%[38.3 µM] | 23.1µM* | ? | -5.2% | 7.31µM*
CCN(C(=O)c1ccco1)c1nc(-c2ccc(OC)cc2)cs1 | -0.3% | -0.6% | i | i | -4.7% | 15.3%
NC(=O)c1nsc(C(=O)N(c2ccccc2)C(C(=O)NCc2ccc(F)cc2)c2ccc(O)cc2)c1N (centres undefined) | ? | -0.5% | i | i | -6.5% | 13µM*
Cc1ccc(C(=O)c2cn(Cc3cccc(Cl)c3)c3nc(C)ccc3c2=O)cc1 | . | 0.0% | ? | i | . | .
SMILES | SW480 rerep | PINK1 modulator | KB-V1 MDR tox | KB-3-1 cytotox | TSG101-PTAP inh | MCF10A rerep
COC(=O)C1=C[C@@H](C(=O)OC)C2C3=C(C(=O)C24CCCCC4)[C@H](C)n2c(=O)n(-c4ccccc4)c(=O)n2[C@@H]3C1 (some centres undefined) | -55.1%[9.22 µM] | 1.0% | i | i | -14.1% | 0.8%
COc1ccc(CN2CCc3nnc(CCc4ccccc4)n3CC2)c(OC)c1C | . | 0.0% | . | . | . | .
COc1cc(OC)c(C(=O)/C=C/c2ccc(OCc3ccccc3)c(OC)c2)c(OC)c1 | ? | -1.4% | ? | ? | 0.4% | 18.3%
COc1ccc(C(=O)CC(SCC(NC(C)=O)C(=O)O)c2ccc(Cl)cc2)cc1OC (centres undefined) | ? | -1.1% | 13µM* | i | -3.9% | 21.1%
CC(C)NC(=O)Cn1c(SCC(=O)N2CCc3ccccc3C2)nc2ccccc21 | -1.3% | -2.4%[38.3 µM] | 11.6µM* | i | -8.4% | 1.6%
CS(=O)(=O)N(CC(=O)NCc1ccccc1Cl)C1CCCCC1 | 20.6µM* | -0.7% | ? | i | -1.0% | -9.7%
O=C(c1cccs1)N1CCN(c2ccc(F)cc2)CC1 | -5.5% | -0.3% | i | i | -4.2% | -0.2%
O=C(c1ccccc1Cl)N1CCC(c2nc3ccccc3s2)CC1 | . | 1.5% | 13µM* | i | . | .
COc1cc(=O)n2c(c1C(=O)N(C)Cc1nonc1C)CCN(Cc1cc(C)ccc1C)CC2 | . | 0.6% | . | . | . | .
Cc1c(C(=O)NCc2ccccn2)sc2nc(-c3ccc(F)cc3)cn12 | -23.5% | . | i | ? | -4.5% | ?
Cc1cccc(Nc2nc(N)c([N+](=O)[O-])c(N3CCC(C)CC3)n2)c1 | ? | -3.6% | ? | ? | ? | 23.1µM*
COc1ccc(NC(=O)c2cc3c(=O)n(Cc4cccnc4)ccc3nc2C)c(OC)c1 | . | 1.1% | i | i | . | .
COc1cc(OC)c2c(-c3cccc(-c4ccc(O)cc4)c3)cc(=O)oc2c1 | ? | ? | ? | 16.4µM* | -1.0% | ?
Cc1ccc(-n2nc(C(=O)N3CCN(c4ccccc4)CC3)c(=O)n(C)c2=O)cc1 | . | 0.7% | i | i | . | .
O=C(COC(=O)c1cc(-c2ccccc2)nc2ccccc12)Nc1ccc2c(c1)OCO2 | 11.4% | -1.7% | ? | i | -1.6% | 5.17µM*
CC(C)(C)C(=O)Nc1sc(-c2ccccc2)cc1C(=O)O | -2.0% | -1.7% | ? | 6.51µM* | -5.0% | -0.3%
CC(C)c1ccc(/C=C(\c2nc3ccccc3[nH]2)S(=O)(=O)c2ccccc2)cc1 | 11.6µM* | -1.8% | 2.59µM* | ? | -4.1% | 2.59µM*
CCOC(=O)c1cccc(C(=O)Oc2ccccc2)n1 | 0.2% | 9.6%[38.3 µM] | i | i | -10.8% | 20.6µM*
Cc1ccc(S(=O)(=O)NCc2ccccc2)cc1C(=O)N1CC(C)CC(C)C1 (centres undefined) | 4.3% | -1.3% | 13µM* | i | 0.0% | 0.7%
Cc1c(N2C(=O)/C(=C\c3ccccc3O)SC2=S)c(=O)n(-c2ccccc2)n1C | 18.4µM* | 2.4% | i | i | -5.1% | ?
COc1ccccc1CNC(=O)C(=O)NCC(c1cccs1)S(=O)(=O)c1ccccc1 (centres undefined) | . | 0.4% | i | i | . | .
